High-throughput results (PubChem)
Only some compounds are listed: those with a hit (about 14% of all), similar ones and a draw of the others.
4MU fluor: qHTS Assay for Spectroscopic Profiling in 4-MU Spectral Region. compound autofluorescence, 340/450 nm, 4-MU equivalents; stronger effect = higher value. max dye-equivalent concentration, M. actives 11% (n = 59,000). AID 589, 2007; in the data active = max dye-equivalent concentration above about 10 nM; inconclusive = mostly about 1.1 nM to 9.6 nM
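Compounds in 100 mM Tris, pH 8.0, sat 15 min at room temperature before fluorescence was read at 340 nm excitation/450 nm emission; a per-plate six-point 4-MU standard curve converted signals to dye-equivalent concentration at each compound concentration.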
HADH2 inh: qHTS Assay for Inhibitors of HADH2 (Hydroxyacyl-Coenzyme A Dehydrogenase, Type II); 3-hydroxyacyl-CoA dehydrogenase type-2 (Homo sapiens), Q99714; recombinant HADH2, NADH fluorescence, beta-hydroxybutyryl-CoA; Potency, µM (titrated, usually from 57.1 µM), for the others: at the top dose activity change, negative = inhibition, most hits filed as inhibitors; actives 3.4% (n = 73,000); also: potency is read from the fitted curve at half-maximal effect; % is scaled to controls: 0 for no effect and ±100 for the full control effect; nearly all actives have a fitted effect of over 60% in size
Target sequence (Q99714 whole entry, looked up, one chain of several): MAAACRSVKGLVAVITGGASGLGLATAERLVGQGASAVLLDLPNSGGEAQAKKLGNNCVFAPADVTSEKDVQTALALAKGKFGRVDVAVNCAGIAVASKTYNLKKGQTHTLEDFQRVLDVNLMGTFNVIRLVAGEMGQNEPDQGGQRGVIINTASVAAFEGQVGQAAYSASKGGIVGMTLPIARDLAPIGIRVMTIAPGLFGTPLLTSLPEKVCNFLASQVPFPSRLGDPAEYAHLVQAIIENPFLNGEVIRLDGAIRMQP
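Activity measured as NADH fluorescence gain (360/450 nm), taken as the change between first and last reads of a 4-min kinetic run. Conditions: pH 9.0 Tris buffer, 20 nM E. coli-expressed His-tagged enzyme, 1 mM NAD+, 90 uM beta-hydroxybutyryl-CoA; 15-min compound preincubation.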
CRE Fsk mod: Cell signaling CRE-BLA (Fsk stim) | CHO CRE-bla reporter (cAMP response element driving beta-lactamase), forskolin EC10, beta-lactamase ratio | Potency, µM (titrated, usually from 38.2 µM), for the others: top-dose activity change, negative = inhibition, hits mostly activators | actives 2.5% (n = 71,000); active = well fitted activation curve with a large enough effect in the signal ratio, with a control signal flat, not every such curve was filed as active; inconclusive = small, poorly fitted or top-dose-only effect, or effect the other way, or a change in a side signal; the % refers to the signal ratio; also: potency is read from the fitted curve at half-maximal effect; % of control where 0% means no effect
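qHTS titration format; CRE-bla CHO reporter; stimulus EC10 NKH 477, a water-soluble forskolin. Read: CCF4 460/530 nm ratio. Potency expressed as AC50 for activators or inhibitors.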
HSD17B inhib: qHTS Assay for Inhibitors of HSD17B4, hydroxysteroid (17-beta) dehydrogenase 4; recombinant HSD17B10, NADH fluorescence kinetic; Potency, µM (titrated, usually from 57.1 µM), inactives show at the highest dose activity change, negative = inhibition, most hits filed as inhibitors; actives 7.6% (n = 75,000); AID 893, 2007;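 also: the protocol describes HADH2 (HSD17B10) and not the HSD17B4 of the title; potency is read from the fitted curve at half-maximal effect; % is scaled to controls: 0 for no effect and ±100 for the full control effect; nearly all actives have a fitted effect of over 70% in size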
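Activity followed as NADH fluorescence increase (ex 360, em 450 nm) every 30 seconds for 4 min, using final 90 uM beta-hydroxybutyryl CoA and 1 mM NAD+. Recombinant His-tagged enzyme, 20 nM, pH 9.0 Tris buffer, 15 min compound preincubation.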
AID923: qHTS Assay for Allosteric/Competitive Inhibitors of Caspase-1: Spectroscopic Profiling in AFC Spectral Region; compound fluorescence, AFC spectral region (405/520 nm); Potency, µM (doses to about 57.5 µM), inactives show at the top dose fluorescence increase, usual class: activators; actives 1.1% (n = 75,000); AID 923, 2007; also: potency is read from the fitted curve at half-maximal effect; 0% is about no effect
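Titrations up to 57 uM read every 20 sec for 3 min (405/520 nm) with 50 nM caspase 1 and 5 uM Ac-WEHD-AFC, pH 7.5 HEPES buffer. Fluorescence-vs-time intercept gave baseline, scaled against on-plate AFC standard.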
A350 fluor: qHTS Assay for Spectroscopic Profiling in A350 Spectral Region; Compound autofluorescence, 340/450 nm, Alexa 350 dye-equivalents; stronger effect = higher value; max dye-equivalent concentration, M; AID 590, 2007; actives 11% (n = 59,000); in the data active = max dye-equivalent concentration above about 10 nM; inconclusive = mostly about 1.1 nM to 9.6 nM
Starred values were filed as active, the others as inactive; i = inactive; ? = inconclusive; . = no result given; ! = not confirmed by another sample; [ ] = remark or other dose. Unless noted, calls follow the shape of the dose curve; as a rule, active = well fitted curve in the direction sought with a large enough effect; inconclusive = small, poorly fitted or top-dose-only effect, or another doubt; inactive = no such curve, though single readings can be large; an effect the other way counts as inactive or inconclusive.

SMILES	4MU fluor	HADH2 inh	CRE Fsk mod	HSD17B inhib	AID923	A350 fluor
CCN1CCc2c(sc(NC(=O)c3ccc(S(=O)(=O)N4CCOCC4)cc3)c2C(N)=O)C1	.	-13%	-18%	-14%	3%	.
COc1ccc2[nH]cc(CCNc3ncnc4ccc(-c5cccc(C#N)c5)cc34)c2c1	i	7%	2.5µM*	-4%	2%	i
COc1ccc(C)cc1NC(=O)CSc1nnc(COc2ccccc2)n1Cc1ccco1	5.9e-08M*	5%	-25%	-21%	2%	7.1e-08M*
COc1ccccc1Nc1nc(-c2cccs2)cs1	.	3.2µM*	-2%	?	2%	.
O=C(Nc1cccc2nsnc12)C1CC(=O)N(c2ccccc2)C1 (configuration not stated)	1.8e-08M*	-29%	-21%	25µM*	0%	2.1e-08M*
CCOC(=O)CSc1nc2sc(C(=O)O)c(C)c2c(=O)[nH]1	.	-23%	-6%	1%	1%	.
CCCCCCCN	.	-2%	-14%	-2%	2%	.
CC(=O)NCCNc1nc(-c2ccccc2C)nc2ccccc12	2.3e-08M*	-7%	?	20µM*	1%	2.3e-08M*
CS(=O)(=O)Nc1cccc(-c2cncnc2-n2ccnc2)c1	i	-22%	?	-4%	0%	i
CC(=O)N(CCc1ccccc1C)Cc1cc2cc3c(cc2[nH]c1=O)OCO3	1.3e-07M*	15%	5%	10µM*	1%	1.2e-07M*
COC(=O)C1C(=O)c2c(n[nH]c2C)CC1(C)C (configuration not stated)	i	-8%	1%	-3%	0%	i
CC(=O)O[C@@H]1CC(C)=C2[C@H]1[C@H](C)CC[C@H]2/C=C(\C)C(=O)O	.	-5%	0%	5%	-3%	.
CNC(=O)[C@H](C)[C@H]1C[C@]1(C)[C@H](NC(=O)OCc1ccccc1)c1ccccc1	.	15%	-11%	-7%	0%	.
CN1CCc2cccc3c2[C@@H]1Cc1ccc(O)c(O)c1-3	3e-08M*!	0.2µM*	?	13µM*!	-4%	2.7e-08M*!
CCC(Oc1ccccc1)C(=O)Nc1ccc(-c2nnc(-c3ccco3)o2)cc1 (configuration not stated)	i	-23%	?	32µM*	1%	i
Cn1c(C(=O)N2CCCc3ccccc32)cc2sccc21	i	1%	-7%	-8%	2%	i
CCOC(=O)N1CCN(c2cc3[nH]c(=S)[nH]c3cc2F)CC1	i	?	-4%	32µM*	1%	i
Cc1nnc(SCC(=O)Nc2sccc2C(N)=O)n1Cc1ccccc1	i	-9%	?	-11%	-1%	i
Cc1noc(C)c1-c1nc(N(C)C)c2ccccc2n1	i	4µM*	?	?	1%	i
CCCn1c(-c2ccc(F)cc2)nc2c(NC(C)CCCN(CC)CC)nc(C)nc21 (configuration not stated)	.	3%	-1%	25µM*	9%	.
N#CC1=C(N)Oc2n[nH]c(-c3cccs3)c2C1c1ccsc1 (configuration not stated)	i	.	-6%	.	1%	i
COc1ccc(CCN(Cc2cc3cc(C)ccc3[nH]c2=O)C(=O)N2CCCC2)cc1OC	i	7%	?	-26%	1%	i
CCc1ccc(NC(=O)c2ccc3c(c2)C(=O)N(Cc2ccco2)C3=O)cc1	.	?	?	?	2%	.
COc1cccc(-c2nccc(NCc3ccc(OC)cc3OC)n2)c1	i	-6%	15%	4%	4%	i
CCOCCOCC	.	0%	-5%	-3%	4%	.
CC(=O)C1(C)OC(N)=C(C#N)C(c2ccccc2)C1(C#N)C#N (configuration not stated)	2e-08M*	.	.	.	.	2.7e-08M*
CN(C)CCCO[C@H]1[C@H]([C@H](O)CO)O[C@H]2OC(C)(C)O[C@@H]21	?	9%	0%	3%	-2%	?
